The supplement of paper PMC6555819

Assays:
Assay in all cases: PBM binding z-score (relative to random genomic background probes); higher = stronger binding; sequences stand for … in GC…GCGATTGACAGCGTAGAATGAAGG
[1] = system: PPARg:RXRa IVT, anti-PPARg (NR concentration 270 nM, RXRa partner concentration 90 nM)
Procedure, shortened: (§1)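 Probes were double-stranded and carried 34-nt variable regions with direct-repeat seeds, single-nucleotide variants, half-site ablations and random human genomic background sequences, printed on custom Agilent 4×180K protein-binding microarrays. Arrays were incubated 1 h with ligand-free nuclear receptor dimers in PBS pH 7.4, 2% milk, 0.02% Triton X-100, 1 mM DTT, 0.2 mg/mL BSA and 0.4 mg/ml salmon testes DNA. Antibodies against each partner (one per run) detected binding, and scanned fluorescence was regression-normalized. Binding z-scores use the random background probes as reference.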

[2] = system: PPARg DBDmut:RXRa IVT, anti-PPARg (DBD mutation: PPARg1 K132A/R137A, NR concentration 270 nM, RXRa partner concentration 90 nM)
Procedure, shortened: as §1

[3] = system: PPARg DBDmut IVT, anti-PPARg (DBD mutation: PPARg1 K132A/R137A, NR concentration 270 nM)
Procedure, shortened: as §1

[4] = system: PPARg homodimer (NR concentration 180 nM)
Procedure, shortened: as §1

[5] = system: PXR:RXRa (NR concentration 270 nM, RXRa partner concentration 90 nM)
Procedure, shortened: as §1

[6] = system: PXR homodimer (NR concentration 270 nM)
Procedure, shortened: as §1

[7] = system: RARa:RXR (NR concentration 270 nM, RXRa partner concentration 90 nM)
Procedure, shortened: as §1

[8] = system: RARa homodimer (NR concentration 270 nM)
Procedure, shortened: as §1

[9] = system: RARb:RXRa (NR concentration 270 nM, RXRa partner concentration 90 nM)
Procedure, shortened: as §1

[10] = system: RARb homodimer (NR concentration 270 nM)
Procedure, shortened: as §1

Row | Sequence | PBM binding z-score [1] | PBM binding z-score [2] | PBM binding z-score [3] | PBM binding z-score [4] | PBM binding z-score [5] | PBM binding z-score [6] | PBM binding z-score [7] | PBM binding z-score [8] | PBM binding z-score [9] | PBM binding z-score [10]
1 | CCTACTGGGCCACGAAAGGCCATTGATTCAGTGA | 5.01 | -0.487 | -0.189 | 0.0675 | 0.149 | -0.378 | 0.18 | -0.712 | 1.18 | 1.36
2 | GATACAGGGTCAAGGTCAGAGTACGCGTATTGAT | 5.18 | 1.47 | 0.678 | 2.96 | 5.08 | 1.84 | 5.53 | 2.12 | 5.11 | 5.14
3 | GCTTACGGGTCCAAGGTTATAGCATGAATAGAAT | 0.338 | 0.865 | -0.558 | 0.0227 | 0.869 | 0.331 | 1.06 | 0.0844 | 0.932 | 0.871
4 | CCTACTGGGCCACTAAAGGTCATTGATTCAGTGA | 5.37 | 0.801 | 0.225 | 3.43 | 5.12 | 1.79 | 5.18 | 1.26 | 3.89 | 4.55
5 | CCTGCTAGGTCATGGTCAGCGAATCTACAGTATG | 3.76 | -0.0271 | -0.639 | 2 | 1.18 | -0.875 | 2.26 | -0.334 | 4.09 | 3.29
6 | CCTAGTTGTTCAGGAGGTCACACACCGGATATGA | 2.97 | 1.15 | 0.86 | 3.91 | 4.18 | 2.15 | 4.4 | 2.25 | 3.62 | 4.15
7 | TCGCCTAGGTCATGGGCCAGTATACCACGCGAAC | 2.65 | 0.306 | -0.587 | 1.21 | 1.7 | -0.2 | 2.97 | -0.243 | 3.97 | 3.12
8 | AGAATGAGGTTACTAAAGATCAGGGAAACGCTTG | 2.84 | 0.939 | 0.661 | 0.271 | 0.942 | 0.152 | 1.21 | 0.392 | 1.51 | 0.777
9 | TACCCTAGGTCATTGGGCCAGTATAGTACGCATC | 4.36 | 0.464 | 0.484 | 1.89 | 1.94 | 0.578 | 2.56 | 0.228 | 3.87 | 3.25
10 | GCATATAGGTAATACAAGGTCAAAGTCCGATTGT | 4.1 | 0.883 | 0.92 | 1.97 | 4.93 | 2.12 | 4.47 | 1.17 | 2.92 | 3.79
11 | CCTTACGGGTCACTGACAGGTTATAGCGTTTGGA | 3.67 | -0.0392 | -0.319 | 2.56 | 3.48 | 0.179 | 3.97 | 0.964 | 3.88 | 3.34
12 | TCTCGGAGGAAACGAAAGGTCAGAGCTCGACATC | 0.961 | -0.0511 | -0.298 | 2.23 | 3.7 | 0.181 | 4.48 | 1.31 | 3.73 | 4.28
